Assay outcomes: PubChem BioAssay, National Center for Advancing Translational Sciences (NCATS)
Compounds with a hit are over-represented: about 8.1% of the library has one in this group of screens.
KB-3-1 cytotox = KB-3-1 parental cell cytotoxicity | KB-3-1 viability, CellTiter-Glo ATP luminescence, 72 h | Potency, µM (series often up to 46.1 µM), usual class: cytotoxic | 400,000 tested, 1.4% active | AID 1347075; further: on the % scale 0 is the no-effect control and ±100 the full control effect; nearly all actives have a fitted effect of over 60% in size
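Luminescent ATP read-out (CellTiter-Glo) measures survival of drug-naive KB-3-1 cells after 72 h compound exposure at 37 °C. Titration series was screened from lowest to highest concentration, with DMSO vehicle plates as background controls.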
ELG1 DNA repair = inhibitors of ELG1-dependent DNA repair in HEK293T cells. AID 504467. Potency, µM (highest dose often 46.1 µM), for the others: at the highest dose activity change, negative = inhibition, actives largely listed as inhibitors. HEK293T ELG1-luciferase reporter, luminescence, 16 h; DNA damage induced by 5-fluorouridine. 330,000 tested, 2.3% active; further: on the % scale 0 is the no-effect control and ±100 the full control effect; nearly all actives have a fitted effect of over 55% in size
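In this reporter screen, reduction of luminescence relative to DMSO vehicle indicated activity. Compounds and 5-fluorouridine were added together to 2,000 cells per well, incubated for 16 hr at 37 °C, then developed with ONE-Glo.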
SW480 rereplic = inducers of DNA re-replication in SW480 colon cancer cells; Potency, µM (titrated, usually from 46.1 µM), inactives show at the highest dose re-replication activation, actives largely listed as activators; SW480 DNA re-replication, Hoechst DNA content imaging, 48 h; 340,000 tested, 1.8% active; further: % of control where 0% means no effect; nearly all actives have a fitted effect of over 55% in size
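SW480 cells exposed to compounds for 48 hr at 37 C, 5% CO2, then Hoechst-stained 40 min. Nuclear DNA content imaged by fluorescence scanning (405 nm excitation, 500-530 nm emission); re-replication scored as increased high-intensity nuclei.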
MCF10A rerep = inducers of DNA re-replication in MCF 10A breast cells; MCF 10A DNA re-replication, Hoechst nuclear intensity, 48 h; Potency, µM (series often up to 46.1 µM), for the others: at the highest dose activity, positive = re-replication, usual class: activators; 350,000 tested, 2.9% active; AID 624296; further: % of control where 0% means no effect; nearly all actives have a fitted effect of over 50% in size
KB-V1 MDR tox = kills drug-selected multidrug resistant KB-V1 cells | 400,000 tested, 3.4% active | KB-V1 MDR cells viability, CellTiter-Glo, 72 h | Potency, µM (titrated, usually from 46.1 µM), hits mostly cytotoxic | AID 1347076; further: on the % scale 0 is the no-effect control and ±100 the full control effect; nearly all actives have a fitted effect of over 60% in size
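Potencies derive from concentration-effect curves fitted to normalized luminescence (CellTiter-Glo) of KB-V1 cells treated for 72 h at 37 degrees C in phenol-red-free DMEM containing 10% FBS.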
Numbers without * were called inactive; i = inactive; ? = inconclusive; / = no result given; [ ] = remark or other dose. The call rests on the fitted dose curve; in most records, active means well fitted curve in the direction sought with a large enough effect; inconclusive means small, poorly fitted or top-dose-only effect, or another doubt; inactive means no such curve, though single readings can be large; an effect the other way counts as inactive or inconclusive. Potency means the concentration at half of the fitted maximal effect.

SMILES | KB-3-1 cytotox | ELG1 DNA repair | SW480 rereplic | MCF10A rerep | KB-V1 MDR tox
O=C(Nc1ccccc1C(=O)N/N=C/c1ccc(F)cc1)c1ccccc1Br | i | -12.3% | -10.0% | 4.3% | 25.9µM*
CN(CC(=O)Nc1c(Cl)cccc1Cl)C(=O)CC1Sc2ccccc2NC1=O (configuration not stated) | i | -14.0% | 0.9% | 6.0% | ?
Cc1cc(/C=C2\C(=N)N3C(SCc4ccccc4)=NSC3=NC2=O)c(C)n1Cc1ccccc1 | i | 0.0% | -4.4% | 11.3% | i
COc1ccc(C2CC(C(F)(F)F)n3nc(C(=O)NCCN4CCOCC4)cc3N2)cc1 (configuration not stated) | i | -2.2% | 2.6% | -3.6% | i
CNc1ccccc1C(C)(C)c1cc(-c2ccc(F)cc2)no1 | 8.2µM* | ? | / | -4.7% | ?
CCc1nc2ccc(C(=O)NC3CCN(Cc4ccccc4)CC3)cn2c1N(C)Cc1cccs1 | i | / | / | / | i
O=C(NCCCN1CCOCC1)c1cccc(S(=O)(=O)N2CCOCC2)c1 | i | 19.0% | 5.2% | 9.3% | i
COCCn1c(N)c(C(=O)NCc2cccs2)c2nc3ccccc3nc21 | ? | ? | ? | 8.2µM* | ?
CN(C(=O)COC(=O)c1ccccc1C(=O)c1ccccc1)c1ccccc1 | i | 12.4% | 5.0% | 4.0% | 20.6µM*
COc1ccc(-c2nnn(CC(=O)N3CCN(c4ccc(F)cc4)CC3)n2)cc1 | i | 9.8% | 1.7% | -0.3% | i
c1ccc2c(c1)ncn2-c1ncnc2sc3c(c12)CCCC3 | i | ? | -0.9% | 3.3% | i
COc1ccc(Cn2nnnc2CN2CCc3ccccc3C2)cc1 | i | -1.6% | 0.7% | 12.8% | i
Clc1ccc(-c2ccc(C=Nc3ccc(N4CCOCC4)cc3)o2)c(Cl)c1 | i | 2.6% | 0.1% | 10.9% | i
Cc1ccc([C@@H]2C[C@H]3[C@@H](CN2S(=O)(=O)c2ccc(Cl)cc2)C(=O)C[C@@H](c2cccc(Cl)c2)N3S(=O)(=O)c2ccc(C)cc2)cc1 | i | / | / | / | i
O=C(OCCOc1ccccc1)c1cccc(S(=O)(=O)N2CCOCC2)c1 | i | -13.2% | -1.6% | -1.5% | 18.4µM*
Cc1oc(=O)c(NC(=O)c2cccc(Cl)c2)cc1C(=O)c1ccccc1 | i | ? | 20.6µM* | ? | ?
Clc1cccc(Cl)c1/C=N/Nc1c(Cl)cncc1Cl | 4.61µM* | ? | 8.2µM* | 2.59µM* | ?
Cc1cc(C)c(NC(=O)CSc2ccnc(=O)[nH]2)c(C)c1 | i | / | / | / | i
CN(C)c1ccc(/C=C/c2nc3ccccc3c(=O)n2CCO)cc1 | i | 8.4% | ? | 16.4µM* | i
O=C(CCNC(=O)c1ccc(Br)cc1)NC1CCCc2ccccc21 (configuration not stated) | ? | -8.0% | ? | ? | ?
CS(=O)(=O)N(Cc1ccc(F)cc1)Cc1nc2ccccc2c(=O)[nH]1 | i | -3.5% | 8.5% | 0.0% | i
CCOc1ccc(NC(=O)COc2ccc(S(=O)(=O)NC3CCCCC3)cc2)cc1 | i | / | / | / | ?
O=C(COc1ccc(Br)cc1Cl)NC(=S)Nc1ccccn1 | i | ? | 2.6% | -3.5% | i
COc1ccc(NC(=O)/C=C/c2cc(Br)ccc2OC)cc1 | i | ? | -0.7% | ? | i
O=C(c1cccc([N+](=O)[O-])c1)N1CCN(c2cccc(Cl)c2)CC1 | 18.4µM* | ? | ? | 16.4µM* | 5.8µM*
O=C(CN1CCN(Cc2ccccc2)CC1)NCc1ccccc1Cl | i | -1.3% | -3.2% | 4.5% | i
O=[N+]([O-])c1cc(-n2cccc2)ccc1N1CCOCC1 | ? | 20.8% | -5.8% | -1.5% | 6.51µM*
CCOC(=O)c1c(NC(=O)c2ccoc2C)sc(C(=O)N(C)C)c1C | i | 7.31µM* | -2.9% | -2.5% | i
COC(=O)c1sccc1N/N=C/c1ccc(OC)c(OC)c1OC | i | ? | 10.9% | 23.1µM* | ?
O=S(=O)(c1ccc(N2CCOCC2)c(Cl)c1)N1CCOCC1 | i | 1.8% | 4.5% | ? | i
